The text below walks through data of PubChem BioAssay (NCI).

This is part of a sample that, as a whole, favours compounds with a hit. Of some 83,000 tested, about 20% had one in any assay.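 In brief: 96-well plates, 48 h treatment, single concentration, percent growth endpoint.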 Unmarked numbers belong to inactive results. Calls of active or inactive are those of the source. How the source made its calls: active means growth percent below 10; inactive means the rest.

Test systems include HCT-15 colon; HT29 colon; SNB-75 CNS; SNB-19 CNS; U251 CNS; PC-3 prostate; SK-MEL-5 melanoma; UACC-62 melanoma; LOX IMVI melanoma; SK-MEL-28 melanoma; SK-MEL-2 melanoma; EKVX NSCLC; SN12C renal; UO-31 renal; TK-10 renal; ACHN renal; CAKI-1 renal; A498 renal; CCRF-CEM leukemia; MOLT-4 leukemia.
Common to all, as to assay: NCI-60 one-dose screen, 48 h (100 = growth as untreated, 0 = no growth, -100 = all killed)
What all share (conditions): 10 µM unless noted

With `COc1cc2c(cc1OCCCCn1c(-c3cc(=O)c4ccccc4o3)nc3ccccc31)N=C[C@@H]1CCCN1C2=O`, the growth with HCT-15 colon is 106%; in the experiment with HT29 colon it was 102%; in the experiment on SNB-75 CNS, 101%; in the experiment with SNB-19 CNS, 93.1%; in the experiment with U251 CNS, 75.3%; in the experiment with PC-3 prostate it was 94.9%. Besides, the growth in the experiment on SK-MEL-5 melanoma is 93.6%; in the experiment with UACC-62 melanoma, 99.4%; in the experiment with LOX IMVI melanoma it was 68.5%; with SK-MEL-28 melanoma, 124%; with SK-MEL-2 melanoma it was 26.7%; with EKVX NSCLC, 129%. In addition, the growth in the experiment on SN12C renal is 102%; with UO-31 renal, 35.8%; in the experiment on TK-10 renal it was 157%; in the experiment on ACHN renal, 93.1%; in the experiment with CAKI-1 renal it was 82.8%; with A498 renal, 121%. The growth was 49.4% with CCRF-CEM leukemia and 82.4% in the experiment with MOLT-4 leukemia.
In the case of `O=C(Nc1ccc(F)cc1)c1cc([N+](=O)[O-])ccc1O`, the growth in the experiment on HCT-15 colon was 68.1%; with HT29 colon it was 61.7%; in the experiment with SNB-75 CNS, 78.1%; with SNB-19 CNS, 70.9%; in the experiment with U251 CNS, 61.6%; in the experiment on PC-3 prostate, 54.7%. For the same molecule, the growth with SK-MEL-5 melanoma is 30%; in the experiment with UACC-62 melanoma, 36.8%; with LOX IMVI melanoma it was 56.3%; with SK-MEL-28 melanoma it was 55.9%; in the experiment on SK-MEL-2 melanoma, 37%; in the experiment on EKVX NSCLC, 77%. The growth was 82.4% with SN12C renal; 58.9% with UO-31 renal; 81.6% in the experiment on TK-10 renal; 73.2% in the experiment with ACHN renal; 67.1% with CAKI-1 renal; 25.5% in the experiment with A498 renal. The growth in the experiment with CCRF-CEM leukemia was 59.5%; in the experiment with MOLT-4 leukemia, 63.3%.
Turning to `NC(=O)c1ccc2c(c1)OCO2`, the growth in the experiment on HCT-15 colon is 102%; in the experiment with HT29 colon it was 103%; with SNB-75 CNS it was 84.2%; in the experiment with SNB-19 CNS, 109%; with U251 CNS, 107%; in the experiment on PC-3 prostate, 98.9%. Further, the growth in the experiment with SK-MEL-5 melanoma was 99.2%; in the experiment with UACC-62 melanoma, 103%; with LOX IMVI melanoma it was 95.4%; with SK-MEL-28 melanoma, 108%; in the experiment with SK-MEL-2 melanoma, 114%; in the experiment on EKVX NSCLC, 95.1%. Further, the growth is 108% in the experiment on SN12C renal; 102% in the experiment with UO-31 renal; 91.7% in the experiment on TK-10 renal; 109% in the experiment with ACHN renal; 93.5% in the experiment with CAKI-1 renal; 86.8% in the experiment on A498 renal. For the same molecule, the figures for the growth in the experiment with CCRF-CEM leukemia and with MOLT-4 leukemia were 102% and 105%, respectively.
For `CCCCn1c(=O)c(C2CNC(=O)c3ccccc3N2)cc2ccccc21` (stereo not given), the growth in the experiment on HCT-15 colon is 101%; in the experiment with HT29 colon it was 103%; with SNB-75 CNS, 84%; in the experiment with SNB-19 CNS, 91%; in the experiment with U251 CNS, 98%; with PC-3 prostate, 106%. Further, the growth is 102% in the experiment with SK-MEL-5 melanoma; 88.4% in the experiment with UACC-62 melanoma; 97.3% in the experiment with LOX IMVI melanoma; 102% in the experiment on SK-MEL-28 melanoma; 106% with SK-MEL-2 melanoma; 103% in the experiment on EKVX NSCLC. Besides, the growth in the experiment with SN12C renal is 85.7%; in the experiment on UO-31 renal it was 93.1%; with TK-10 renal it was 109%; in the experiment on ACHN renal it was 98.2%; in the experiment with CAKI-1 renal, 85.8%; in the experiment on A498 renal it was 88.7%. Also, the growth is 110% with CCRF-CEM leukemia and 46.4% with MOLT-4 leukemia.
Regarding `CSc1nc(-c2cc3ccccc3o2)cc(-c2ccc(Cl)cc2)c1C#N`, the growth in the experiment with HCT-15 colon was 31.1%; in the experiment on HT29 colon it was -50.6% (active); in the experiment with SNB-75 CNS it was -36% (active); in the experiment with SNB-19 CNS, 55.1%; in the experiment on U251 CNS, 6.2% (active); in the experiment with PC-3 prostate, 22.2%. Moreover, the growth in the experiment with SK-MEL-5 melanoma was 55.3%; in the experiment on UACC-62 melanoma, -17.1% (active); with LOX IMVI melanoma, 16.8%; with SK-MEL-28 melanoma it was 65.2%; with SK-MEL-2 melanoma it was 23.8%; in the experiment with EKVX NSCLC, 73.7%. The growth is 36.8% in the experiment on SN12C renal; -18.2% (active) with UO-31 renal; 54.7% with TK-10 renal; -63% (active) with ACHN renal; 48% with CAKI-1 renal; 81.9% in the experiment with A498 renal. The growth is 86.8% in the experiment with CCRF-CEM leukemia and 94.5% in the experiment on MOLT-4 leukemia.
For `C=C1C(=O)O[C@H]2[C@H]1CC/C(COC(=O)NCCc1cccc(OC)c1)=C\CC[C@@]1(C)O[C@@H]21`, the growth in the experiment with HCT-15 colon is 5.34% (active); with HT29 colon, 1.86% (active); in the experiment on SNB-75 CNS, 76.1%; in the experiment on SNB-19 CNS, 56.9%; with U251 CNS, 66%; in the experiment with PC-3 prostate, 50.5%. Moreover, the growth in the experiment with SK-MEL-5 melanoma was 87.6%; in the experiment with UACC-62 melanoma it was 22.8%; in the experiment with LOX IMVI melanoma, 3% (active); in the experiment on SK-MEL-28 melanoma it was 46.7%; in the experiment on SK-MEL-2 melanoma, 68.5%; in the experiment on EKVX NSCLC, 68.3%. Moreover, the growth is 42.6% in the experiment on SN12C renal; 32% in the experiment with UO-31 renal; 24.9% in the experiment with TK-10 renal; -9.71% (active) in the experiment with ACHN renal; 8.84% (active) in the experiment with CAKI-1 renal; 82.4% with A498 renal. The growth in the experiment on CCRF-CEM leukemia was 4.38% (active); with MOLT-4 leukemia, 11.5%.
As to `CN1CCN(CCCOc2ccc3nc(Nc4ccc(C(F)(F)F)c(Cl)c4)ccc3c2)CC1`, the growth is -36.9% (active) with HCT-15 colon; -67.2% (active) in the experiment on HT29 colon; 4.61% (active) in the experiment on SNB-75 CNS; -41.2% (active) in the experiment with SNB-19 CNS; -62.3% (active) in the experiment with U251 CNS; 8.45% (active) in the experiment with PC-3 prostate. Further, the growth with SK-MEL-5 melanoma was 34.1%; in the experiment on UACC-62 melanoma it was -36.3% (active); in the experiment with LOX IMVI melanoma, -83.1% (active); with SK-MEL-28 melanoma, -73.2% (active); in the experiment on SK-MEL-2 melanoma it was 8.88% (active); with EKVX NSCLC it was 38.7%. Besides, the growth in the experiment on SN12C renal was 25%; with UO-31 renal, -8.8% (active); in the experiment with TK-10 renal it was 18.9%; in the experiment on ACHN renal it was 3.12% (active); in the experiment on CAKI-1 renal, 3.08% (active); in the experiment on A498 renal, 63.3%. Besides, the growth is 3.91% (active) in the experiment with CCRF-CEM leukemia and -35.7% (active) in the experiment on MOLT-4 leukemia.
Regarding `O=[N+]([O-])c1ccc(S(=O)(=O)N2CCN(c3ccnc4cc(Cl)ccc34)CC2)c([N+](=O)[O-])c1`, the growth was 66.6% in the experiment with HCT-15 colon; 93.5% in the experiment with HT29 colon; 73.8% with SNB-75 CNS; 98.2% with SNB-19 CNS; 93.9% in the experiment on U251 CNS; 95.1% in the experiment with PC-3 prostate. For the same molecule, the growth with SK-MEL-5 melanoma was 98.8%; in the experiment with UACC-62 melanoma, 81.8%; with LOX IMVI melanoma, 32%; in the experiment with SK-MEL-28 melanoma, 108%; in the experiment on SK-MEL-2 melanoma, 101%; in the experiment with EKVX NSCLC, 87.9%. Also, the growth was 88.2% in the experiment on SN12C renal; 55.4% with UO-31 renal; 95.4% with TK-10 renal; 84.3% in the experiment on ACHN renal; 81.1% in the experiment with CAKI-1 renal; 90% with A498 renal. Further, the growth in the experiment with CCRF-CEM leukemia was 14.8%; with MOLT-4 leukemia it was 44.5%.
